Here are results for 55 compounds from PubChem BioAssay AID1963822 (ICCB-Longwood Screening Facility, Harvard Medical School, 2024).

Several values for one entry are separate records, joined by “and”; a condition that tells them apart may be missing. Identical values can stand only once. Screen size: about 55,000 compounds; about 90 (0.2%) were called active. The rule behind the calls is not given here. Many of the other results were omitted from the sample, so actives are more common in it than they were. More than one record can exist for a structure, and the calls need not agree.

The assay can be described thus: growth inhibitors of anaerobic choline-fed gram-negatives, minimal medium, absorbance (AID 1963822). To be noted: Gram-negative bacterium anaerobic choline minimal medium.
[1] abbreviates: measured here: choline growth z-score, timepoint 1, stronger effect = lower value.

Consider `O=S(=O)(c1ccc2c(c1)-c1oncc1CO2)N1CCN(C(c2ccccc2)c2ccccc2)CC1`, for which the z-score (stronger effect = lower value) is 0 (inactive) and the z-score under setting [1] is -0.77.

For `O=C(COc1ccccc1)Nc1noc(-c2ccc(Cl)cc2)n1`, the z-score is, setting by setting: (stronger effect = lower value) -0.07 (inactive); under setting [1], -0.68.

As to `COC(=O)Cn1nc2c(-c3nc(-c4ccc(Cl)cc4)no3)cccn2c1=O`, the z-score is -0.55 (inactive) (stronger effect = lower value) and -1.3 under setting [1].

Turning to `Cc1ccc(OCc2nc3c4ccccc4ncn3n2)cc1`, the z-score is, setting by setting: (stronger effect = lower value) 0.29 (inactive); under setting [1], 0.48.

Consider `CN(C)CCCNC(=O)c1sc2ncccc2c1-n1cccc1`, for which the z-score is -0.76 (inactive) (stronger effect = lower value) and -0.95 under setting [1].

Take `O=c1c(S(=O)(=O)c2ccc(F)c(Cl)c2)c[nH]c2c(F)cc(Cl)cc12`: the z-score was -1.66 (inactive) (stronger effect = lower value) and -1.06 under setting [1].

As for `Cc1nc(N2CCCC2)ncc1C(=O)N1CCCCC1`, the z-score was 0.92 (inactive) (stronger effect = lower value) and -0.25 under setting [1].

For `Cc1ccccc1C1CC(=O)c2cnc3c(-c4ccc(F)cc4)c(C)nn3c2C1` (stereo not given), the z-score is, setting by setting: (stronger effect = lower value) 0.81 (inactive); under setting [1], 0.27.

With `COc1ccc2nc(-n3nc(C)c4c3NC(=O)CC4c3cc(Br)ccc3OC)sc2c1` (stereo not given), the z-score is -0.06 (inactive) (stronger effect = lower value) and 0.15 under setting [1].

In the case of `CS(=O)(=O)NC1CCN(C(=O)C2CCCC2)C1` (stereo not given), the z-score was 0.08 (inactive) (stronger effect = lower value) and 0.92 under setting [1].

With `Cc1ccc(F)c(NS(=O)(=O)c2cc(-c3nc(C(C)(C)C)cs3)cs2)c1`, the z-score reads like this: (stronger effect = lower value) 0.79 (inactive); under setting [1], 0.58.

In the case of `CC(C)c1nnc(-c2cc3ccccc3n2CC(=O)N(C(C)C)C(C)C)o1`, the z-score by setting is: (stronger effect = lower value) -0.44 (inactive); under setting [1], 0.05.

Consider `CC(=O)Nc1ccc(N(C)CCCc2c(C)nn(C)c2C)c(C(=O)O)c1`, for which the z-score by setting is: (stronger effect = lower value) 0.96 (inactive); under setting [1], 0.43.

Consider `COc1ccccc1CNc1ncc2nc(-c3ccccc3)oc2n1`, for which the z-score by setting is: (stronger effect = lower value) -0.72 (inactive); under setting [1], -0.32.

On to `Cc1nc(N2CCC(C(=O)N3CCOCC3)CC2)c2c(C)c(C)oc2n1`, for which the z-score runs as follows: (stronger effect = lower value) -0.5 (inactive); under setting [1], -0.48.

As to `O=C(Cn1nc2n(CCc3ccccc3)c(=O)c3ccccc3n2c1=O)NCc1ccccc1Cl`, the z-score was 0.2 (inactive) (stronger effect = lower value) and 0.39 under setting [1].

With `CC(C)c1nnc2ccc(N3CCN(C(C)C)CC3)nn12`, the z-score runs as follows: (stronger effect = lower value) 0.55 (inactive); under setting [1], -2.47.

In the case of `CN1CCN(S(=O)(=O)c2ccc3c(c2)C(C)(C)CN3CC(=O)N2CCCC2)CC1`, the z-score was 1.07 (inactive) (stronger effect = lower value) and 0.91 under setting [1].

Regarding `O=C(O)C1Nc2ccc(Cl)cc2C2C=CCC12` (stereo not given), the z-score was 1.42 (inactive) (stronger effect = lower value) and 2.01 under setting [1].

With `O=C(CSCc1nc2cccnc2n1C1CCCCC1)NCc1cccc(F)c1`, the z-score is 0.62 (inactive) (stronger effect = lower value) and 1.42 under setting [1].

In the case of `COc1cccc(-c2nn(Cc3ccc(C)cc3)c(=O)c3noc(C)c23)c1`, the z-score by setting is: (stronger effect = lower value) 1.18 (inactive); under setting [1], -0.21.

In the case of `CCOC(=O)C1CCCN(C(=O)Cn2c(=O)c3ccccc3n3c(=S)sc(-c4ccccc4)c23)C1` (stereo not given), the z-score by setting is: (stronger effect = lower value) 0.91 (inactive); under setting [1], 0.36.

As for `COc1ccc(OC)c(CNC(=O)C2CCCN(c3ncnc4c3oc3ccccc34)C2)c1` (stereo not given), the z-score (stronger effect = lower value) was -0.39 (inactive) and the z-score under setting [1] is -0.94.

For `O=C(O)c1cc(N2CCN(c3ccc(Cl)cc3)CC2)ccc1NC(=O)C1CCC1`, the z-score by setting is: (stronger effect = lower value) 0.22 (inactive); under setting [1], 0.14.

For the compound `COc1ccc(C2N=C(Nc3ccc(C(C)C)cc3)Nc3nc(C)cc(=O)n32)cc1OC` (stereo not given), the z-score (stronger effect = lower value) is 0.3 (inactive) and the z-score under setting [1] came out at -0.84.

As to `COc1ccc(CSc2nccc3c2ccn3CC(=O)NCc2ccc3c(c2)OCO3)cc1`, the z-score was 1.77 (inactive) (stronger effect = lower value) and 1.27 under setting [1].

In the case of `CCN1CCN(S(=O)(=O)c2ccc(C)cc2C)c2cccnc21`, the z-score reads like this: (stronger effect = lower value) -0.02 (inactive); under setting [1], -0.19.

With `CCOC(=O)c1cnc(SC(CC)C(=O)Nc2ccc(Br)cc2)nc1N` (stereo not given), the z-score (stronger effect = lower value) is 0.81 (inactive) and the z-score under setting [1] came out at 0.87.

As to `CC(C)NC(=O)N1CCCC(c2cccc(C(=O)NCc3ccc(Cl)cc3)c2)C1` (stereo not given), the z-score is, setting by setting: (stronger effect = lower value) 0.72 (inactive); under setting [1], 0.1.

Consider `O=C(c1nnc(-c2ccc(S(=O)(=O)N3CCCC3)cc2)o1)N1CCCC1`, for which the z-score (stronger effect = lower value) was 0.25 (inactive) and the z-score under setting [1] was 0.12.

As for `O=C(Cn1cccc1-c1nc(-c2ccc(Cl)cc2)cs1)NCc1ccc2c(c1)OCO2`, the z-score is 0.32 (inactive) (stronger effect = lower value) and -0.44 under setting [1].

Take `CCCCC/C=C\CC1OC1CCCCCCCC(=O)O` (stereo not given): the z-score by setting is: (stronger effect = lower value) -3.37 (active); under setting [1], -3.13.

Regarding `CCOC(=O)c1ccc(NC(=O)CSc2nnc(NC(=O)NC3CCCCC3)s2)cc1`, the z-score is 0.1 (inactive) (stronger effect = lower value) and 0.31 under setting [1].

Consider `O=C(NCCN1CCOCC1)C1CCN(c2cncnc2N2CCCCC2)CC1`, for which the z-score reads like this: (stronger effect = lower value) 0.71 (inactive); under setting [1], 0.79.

With `COc1ccccc1N1CCN(c2ccc(=O)n(CC(=O)NCc3ccccn3)n2)CC1`, the z-score was -0.67 (inactive) (stronger effect = lower value) and -0.7 under setting [1].

In the case of `Cc1sc2cc(C(=O)NCCN3CCN(C)CC3)[nH]c2c1CN1CCCCC1`, the z-score runs as follows: (stronger effect = lower value) -0.21 (active); under setting [1], -4.45.

On to `CCOc1ccc(CNC(=O)C2(NS(=O)(=O)c3cccc4cccnc34)CCCCC2)cc1`, for which the z-score (stronger effect = lower value) was 0.35 (inactive) and the z-score under setting [1] is 0.16.

Consider `CN(CCc1noc(-c2ccccc2Cl)n1)S(=O)(=O)c1cccc2nsnc12`, for which the z-score (stronger effect = lower value) is 0.03 (inactive) and the z-score under setting [1] turned out to be -1.43.

With `COc1cccc(C2Nc3ccc(Cl)cc3[C@H]3OCCC[C@@H]23)c1OC` (stereo not given in full), the z-score is, setting by setting: (stronger effect = lower value) 1.2 (inactive); under setting [1], 2.03.

Regarding `Cc1noc(-c2cccnc2N2CCN(C(c3ccccc3)c3ccccc3)CC2)n1`, the z-score runs as follows: (stronger effect = lower value) 0.85 (inactive); under setting [1], 0.28.

`Cn1c(=O)oc2cc(S(=O)(=O)N3CCC4(CC3)Nc3cc(F)ccc3-n3cccc34)ccc21`: the z-score is -0.55 (inactive) (stronger effect = lower value) and 0.11 under setting [1].

Take `Clc1ccc(C(CNc2nn3cnnc3c3ccccc23)N2CCCCC2)cc1` (stereo not given): the z-score reads like this: (stronger effect = lower value) -0.12 (inactive); under setting [1], -0.1.

`CN1CCC[C@@H]1CCO[C@](C)(c1ccccc1)c1ccc(Cl)cc1`: the z-score is -1.24 (inactive) and -1.63 (active) and 0.92 (inactive) (stronger effect = lower value); 0.36 and -2.85 and -1.59 under setting [1].

Turning to `CC(C)C(=O)N1CCN(c2ccc(Nc3c4c(nc5nc(-c6ccccc6)nn35)CCCC4)cc2)CC1`, the z-score is -0.12 (inactive) (stronger effect = lower value) and 0.82 under setting [1].

`CCc1ccc(NS(=O)(=O)c2cc(-c3nc(C(C)C)cs3)cs2)cc1`: the z-score runs as follows: (stronger effect = lower value) -0.41 (inactive); under setting [1], 0.54.

On to `Cc1cccc(C2C3=C(CC(c4ccccc4)CC3=O)Nc3onc(C)c32)c1` (stereo not given), for which the z-score was 1.84 (inactive) (stronger effect = lower value) and 1.45 under setting [1].

Regarding `COC(=O)CSc1nc2cc(-c3ccccc3)sc2c(=O)n1C`, the z-score runs as follows: (stronger effect = lower value) 0.31 (inactive); under setting [1], 0.31.

As for `CCN1CCN(C(=O)c2cc(C)n(CCN3CCCC3)c2C)CC1`, the z-score runs as follows: (stronger effect = lower value) -1.12 (inactive); under setting [1], -1.13.

Consider `O=C(CC1CCCC1)N1CCN=C1N1CCCC1`, for which the z-score runs as follows: (stronger effect = lower value) -1.26 (inactive); under setting [1], -0.58.

Consider `O=C(NCCc1cscn1)[C@H]1CSCN1C(=O)c1ccccc1`, for which the z-score reads like this: (stronger effect = lower value) 0.46 (inactive); under setting [1], 0.42.

As to `O=S(=O)(c1ccccc1F)N1CCN(c2ncnc3c2nnn3-c2ccccc2)CC1`, the z-score is 1.03 (inactive) (stronger effect = lower value) and 0.86 under setting [1].

For `CCOc1ccc(NC(=O)NCCn2c(C(F)(F)F)nc3ccccc32)cc1`, the z-score is, setting by setting: (stronger effect = lower value) 0.3 (inactive); under setting [1], 0.45.

For the compound `O=C(Cc1nnc(NC(=O)Nc2cccc(Cl)c2)s1)NCc1ccccc1`, the z-score is 0.49 (inactive) (stronger effect = lower value) and 0.9 under setting [1].

`COc1ccnc2c1c(=O)n(CC(=O)N1CCCc3ccccc31)c(=O)n2C`: the z-score reads like this: (stronger effect = lower value) 1.04 (inactive); under setting [1], 0.31.

`CCc1nc2ccccc2c(=O)n1Cc1noc(CN2C(=O)COc3ccccc32)n1`: the z-score reads like this: (stronger effect = lower value) 0.03 (inactive); under setting [1], 0.5.
